# Reference: PubChem BioAssay (NCI)
# Compounds without any hit were thinned out: in the full panel of roughly 83,000, 20% have a hit.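 Cells were grown in 96-well plates and exposed to the test compound at a single concentration for 48 hours; results are reported as percent growth, with values below 10 considered active.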 Unmarked numbers belong to inactive results. Active and inactive are the calls of the source.
# Assays:
# Assay in all cases: NCI-60 one-dose screen, 48 h (100 = growth as untreated, 0 = no growth, -100 = all killed)
# Conditions in all cases: 10 µM
# [1] = test system: RPMI-8226 leukemia
# [2] = test system: OVCAR-8 ovarian
# [3] = test system: OVCAR-5 ovarian
# [4] = test system: OVCAR-4 ovarian
# [5] = test system: IGROV1 ovarian
# [6] = test system: OVCAR-3 ovarian
# [7] = test system: HS 578T breast
# [8] = test system: NCI/ADR-RES ovarian
# [9] = test system: T-47D breast
# [10] = test system: BT-549 breast
# [11] = test system: MDA-MB-435 melanoma
# [12] = test system: SW-620 colon
# [13] = test system: MCF7 breast
# [14] = test system: HCC-2998 colon
# [15] = test system: KM12 colon
# [16] = test system: HCT-116 colon
# [17] = test system: SK-OV-3 ovarian
SMILES,growth [1],growth [2],growth [3],growth [4],growth [5],growth [6],growth [7],growth [8],growth [9],growth [10],growth [11],growth [12],growth [13],growth [14],growth [15],growth [16],growth [17]
COc1cc2cc3c(nc2cc1OC)CCN3Cc1ccc(NC(=O)Nc2ccc(F)cc2F)cc1,66%,79.7%,105%,61.2%,89.8%,84.1%,99.7%,73%,52.1%,76.7%,89%,100%,81.3%,85.1%,87.2%,,
Cc1ccc(Nc2cc(C)nc(NCCCNc3ccnc4cc(Cl)ccc34)n2)cc1,-63.8% (active),-60.7% (active),1.62% (active),-26.1% (active),7.69% (active),-79.9% (active),-58.6% (active),-33% (active),-73% (active),-85.5% (active),-90% (active),-84.3% (active),-95% (active),-86.3% (active),-49.8% (active),-100% (active),
COc1cc(Cc2cc(-c3ccc(Cl)cc3)n[nH]c2=O)ccc1O,47.9%,92.6%,115%,,112%,96.1%,73.2%,126%,91%,95.2%,110%,109%,87.2%,131%,105%,101%,98.6%
CC(C)C[C@H](NC(=O)[C@H](Cc1cccc2ccccc12)NS(=O)(=O)c1cccc2cccnc12)B(O)O,-36.7% (active),,-57.6% (active),,,-77.1% (active),-18.8% (active),14.6%,-44.6% (active),-49.8% (active),-52.2% (active),-16% (active),9.94% (active),-89.2% (active),-73.8% (active),-91.2% (active),0.299% (active)
O=C(CNC(=O)OCc1ccccc1)NCC(=O)Oc1ccc([N+](=O)[O-])cc1,112%,,109%,99.2%,109%,111%,137%,96.2%,103%,101%,98.4%,95.9%,95.8%,,102%,93.7%,100%
COc1ccc(N=C2C(=Nc3ccc(OC)cc3)N(c3ccc(N(C)C)cc3)C(=S)N2c2ccc(OC)cc2)cc1,-12.4% (active),,34.9%,,107%,106%,19.6%,95.8%,91.1%,75.1%,86.5%,94.7%,84.9%,105%,86.8%,81.6%,87.9%
NC(=O)SCC(=O)Nc1ccc(S(N)(=O)=O)cc1,108%,104%,,106%,112%,107%,99.6%,105%,98.2%,,106%,99.2%,104%,102%,101%,109%,108%
C=C(NC(=O)C(=C)NC(=O)c1csc(C2=NC3c4csc(n4)C4NC(=O)c5csc(n5)C(C(C)(O)C(C)O)NC(=O)C5CSC(=N5)/C(=C/C)NC(=O)C(C(C)O)NC(=O)c5csc(n5)C3(CC2)NC(=O)C(C)NC(=O)C(=C)NC(=O)C(=C)NC(=O)C(C(C)C)NC2C=Cc3c(C(C)O)cc(nc3C2O)C(=O)OC4C)n1)C(N)=O (stereo not drawn),-37.1% (active),,52.6%,6.53% (active),-18.1% (active),13.4%,22%,77.2%,-6.42% (active),-35.1% (active),-65.2% (active),-8.45% (active),19.8%,-57.2% (active),-88.1% (active),-49.5% (active),61.9%
c1ccc([C@H]2CN3CCSC3=N2)cc1,110%,,87.2%,,,111%,85.7%,103%,99.6%,,101%,98.6%,94.4%,119%,109%,110%,
O=C1OCC2=C1C(c1cccc(Br)c1)c1cc3c(cc1N2CCO)CCC3 (stereo not drawn),19%,,22.4%,54.6%,20.3%,-62.5% (active),6.91% (active),-5.39% (active),,15.7%,-40% (active),17.5%,21.4%,,-47.5% (active),6.12% (active),28.8%
